According to ChEMBL document CHEMBL4808148, “HDAC6 screening dataset using tau-based substrate in an enzymatic assay yields selective inhibitors and activators” (2021):
Screen size: about 5,600 compounds; about 150 (2.7%) showed an effect of 50% or more. Shown is part of a subset that was picked to be rich in strong results.

Key:
[1] = molecular target: T1, Protein deacetylase HDAC6 (Homo sapiens) (UniProt Q9UBN7); conditions: at 10 µM
T1 sequence (whole entry): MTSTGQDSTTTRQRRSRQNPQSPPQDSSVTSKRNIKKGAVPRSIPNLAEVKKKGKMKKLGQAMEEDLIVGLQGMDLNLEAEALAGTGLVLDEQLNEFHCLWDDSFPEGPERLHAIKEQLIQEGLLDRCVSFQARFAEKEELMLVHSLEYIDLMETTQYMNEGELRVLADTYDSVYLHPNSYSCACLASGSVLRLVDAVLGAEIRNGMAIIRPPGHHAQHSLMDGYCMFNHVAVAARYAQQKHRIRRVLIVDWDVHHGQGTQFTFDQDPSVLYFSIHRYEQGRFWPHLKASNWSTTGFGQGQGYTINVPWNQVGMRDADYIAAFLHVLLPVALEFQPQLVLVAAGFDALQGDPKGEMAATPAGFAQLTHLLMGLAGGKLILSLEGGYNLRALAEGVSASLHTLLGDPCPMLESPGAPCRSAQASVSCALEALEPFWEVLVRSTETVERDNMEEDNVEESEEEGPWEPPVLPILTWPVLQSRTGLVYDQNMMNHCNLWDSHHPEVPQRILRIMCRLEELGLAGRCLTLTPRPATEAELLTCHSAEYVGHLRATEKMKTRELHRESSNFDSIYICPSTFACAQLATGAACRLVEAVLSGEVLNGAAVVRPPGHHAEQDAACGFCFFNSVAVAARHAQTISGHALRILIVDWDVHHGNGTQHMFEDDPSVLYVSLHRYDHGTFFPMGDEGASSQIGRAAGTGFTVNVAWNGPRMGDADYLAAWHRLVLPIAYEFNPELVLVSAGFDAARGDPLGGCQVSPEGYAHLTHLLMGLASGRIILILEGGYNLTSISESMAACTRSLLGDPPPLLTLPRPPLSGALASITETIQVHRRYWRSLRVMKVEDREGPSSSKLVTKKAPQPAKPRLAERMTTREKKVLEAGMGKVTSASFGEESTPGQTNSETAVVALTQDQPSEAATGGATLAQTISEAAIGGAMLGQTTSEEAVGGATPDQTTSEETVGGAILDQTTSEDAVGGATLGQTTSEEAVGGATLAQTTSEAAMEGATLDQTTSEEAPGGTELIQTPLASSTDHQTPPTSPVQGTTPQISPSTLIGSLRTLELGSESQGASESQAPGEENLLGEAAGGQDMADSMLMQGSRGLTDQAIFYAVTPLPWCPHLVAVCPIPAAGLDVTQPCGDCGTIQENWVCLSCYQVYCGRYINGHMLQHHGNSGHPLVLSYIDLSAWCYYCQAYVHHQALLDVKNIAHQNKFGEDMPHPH

[2] = molecular target: Protein deacetylase HDAC6 (Homo sapiens) (UniProt Q9UBN7); conditions: at 10 µM; remark: listed apart in the source

| Molecule | inhibition [1] [%] | inhibition [2] [%] |
| --- | --- | --- |
| CC#C[C@@H](CC(=O)O)c1ccc(OCc2cccc(-c3ccc(C(F)(F)F)cc3)c2)cc1 | 5.76 | – |
| O=C(c1ccc2c(c1)OCO2)N1CCCCC1 | -4.9 | – |
| O=C(O)c1cnn(-c2nc3cc(OC(F)(F)F)c(Cl)cc3[nH]2)c1 | 95.9 | – |
| COc1cccc(N2CCN(C3=Nc4c(F)cccc4[C@H](CC(=O)O)N3c3cc(C(F)(F)F)ccc3OC)CC2)c1 | -7.43 | – |
| O=C(NO)c1ccc(O)c(O)c1 | 56.3 | – |
| CN(C)c1ccc(C(=C2C=CC(=[N+](C)C)C=C2)c2ccc(N(C)C)cc2)cc1 | 59.7 | – |
| O=C(NCC(=O)N1CCCCC1)Nc1ccc2nnsc2c1 | 4.96 | – |
| O=C1N=C(NCc2cccs2)S/C1=C\c1ccc2ncccc2c1 | 13.2 | – |
| CC(C)(C)c1ccc(S(=O)(=O)Nc2ccc(Cl)cc2C(=O)c2cc[n+]([O-])cc2)cc1 | -2.23 | – |
| O=C1NC(=O)/C(=C/c2cccc(C(F)(F)F)c2)S1 | 8.21 | – |
| N[C@H]1C[C@@H]1c1ccc(-c2cccc(O)c2)cc1 | 51.4 | – |
| C=C1/C(=C\C=C2/CCC[C@]3(C)[C@@H]([C@H](C)OCCC(C)(C)O)CC[C@@H]23)C[C@@H](O)C[C@@H]1O | 1.22 | – |
| BIS(MALTOLATO)OXOVANADIUM(IV), CHEMBL286447 | – | 1.5 |
| O=C(Nc1ccc(C(O)(C(F)(F)F)C(F)(F)F)cc1)c1ccc(C(F)(F)F)cc1 | 0.41 | – |
| CCCOCCn1c(=O)c(N2CCN(CCO)CC2)nc2cnc(-c3ccc(OC)nc3)cc21 | 2 | – |
| Cc1ccc(NC2=CC(=O)c3sc(C)nc3C2=O)cc1 | 58.6 | – |
| C=CC(=O)O | 0.87 | – |
| NCc1ccc(S(N)(=O)=O)cc1 | 0.53 | – |
| C#Cc1cccc(Nc2ncnc3cc(OC)c(OCCCCCCC(=O)NO)cc23)c1 | 94.6 | – |
| CCN(CC)c1ccc(/C=N/NC(=O)c2ccc(O)cc2)cc1 | 49.5 | – |
| c1ccc2c(c1)-c1nc-2nc2[nH]c(nc3nc(nc4[nH]c(n1)c1ccccc41)-c1ccccc1-3)c1ccccc21 | -0.22 | – |
| O=c1[nH]cnc2ccccc12 | -1.07 | – |
| Cc1cccc(/C=C/c2ccccc2)n1 | 98.2 | – |
| O=C(O)C(O)C(O)C(O)C(O)CO (stereo not drawn) | -3.09 | – |

| Molecule | inhibition [1] [%] | inhibition [2] [%] |
| --- | --- | --- |
| O=S(=O)(OC[C@H]1O[C@@](COS(=O)(=O)[O][Al]([OH])[OH])(O[C@H]2O[C@H](COS(=O)(=O)[O][Al]([OH])[OH])[C@@H](OS(=O)(=O)[O][Al]([OH])[OH])[C@H](OS(=O)(=O)[O][Al]([OH])[OH])[C@H]2OS(=O)(=O)[O][Al]([OH])[OH])[C@@H](OS(=O)(=O)[O][Al]([OH])[OH])[C@@H]1OS(=O)(=O)[O][Al]([OH])[OH])[O][Al]([OH])[OH] | -5.96 | – |
| Cc1cc(C)c(N)c(C#Cc2cccc(F)c2)n1 | 93 | – |
| CC(C(=O)O)c1cccc(C(=O)c2ccccc2)c1 (stereo not drawn) | 4.07 | – |
| Cc1ccc2[nH]c(=O)c(C3=NN(C(=O)CCC(=O)O)C(c4ccc(Br)cc4)C3)c(-c3ccccc3)c2c1 (stereo not drawn) | -0.13 | – |
| COc1ccc(Cl)c(Nc2nc3ccccc3nc2NS(=O)(=O)c2cccc(NC(=O)C(C)(C)N)c2)c1 | -9.43 | – |
| O=C(/C=C/c1ccccc1)NCCO | 44.6 | – |
| CCCCOc1ccc(C(=O)Nc2ccc(F)cc2F)cc1 | 49 | – |
| O=C(/C=C/c1ccc2c(c1)OCO2)N1CCCCC1 | 67.8 | – |
| O=C(O)c1cc2ccccc2s1 | -8.12 | – |
| Cn1cc(C2=C(c3ccc(Cl)cc3Cl)C(=O)NC2=O)c2ccccc21 | -3.78 | – |
| O=c1c(O)c(-c2ccc(O)cc2O)oc2cc(O)cc(O)c12 | 2.84 | – |
| Cc1cc(C)c(/C=C2\C(=O)Nc3ccccc32)[nH]1 | 2.33 | – |
| CCCc1c(OCCCOc2ccc(OCC(=O)O)cc2)ccc(CC=O)c1O | -1.53 | – |
| N=C(N)NC(=N)Nc1cccc(Cl)c1 | -4.52 | – |
| N#CCC1(n2cc(-c3ncnc4[nH]ccc34)cn2)CN(C2CCN(C(=O)c3ccnc(C(F)(F)F)c3F)CC2)C1 | -4.32 | – |
| N#C/C(=C\c1cn(-c2ccccc2)c2ccccc12)C(=O)O | -2.69 | – |
| COc1cc2c(cc1OC)-c1c(C)c3ccc(OC)c(OC)c3c[n+]1CC2 | -0.34 | – |
| COc1cc(C(=O)NC2CCCNC2)cc(OC)c1OC (stereo not drawn) | -2.46 | – |
| O=C(c1ccc2nccnc2c1)N1CCCCC1 | -1.26 | – |
| N#Cc1cccc(C(=O)Nc2cc(-c3ccccc3)nn2-c2ccccc2)c1 | 12.2 | – |
| NS(=O)(=O)c1ccc(NC(=O)Nc2ccc(F)cc2)cc1 | 0.46 | – |
| C[C@@H]1CC(=O)c2c(ccc3c2C(=O)c2cccc(O)c2C3=O)C1 | 77.5 | – |
| O=C(O)c1ccc(NC(=O)[C@H](Cc2ccc(O)cc2)NC(=O)c2ccccc2)cc1 | 3.32 | – |
| CCOC(=O)[C@@]1(CCCCCCOc2ccc(Cl)cc2)CO1 | -2.98 | – |
